Source: PubChem BioAssay (University of Kansas High Throughput Screening Laboratory)
mHTT CaM bind = inhibitors of human mutant huntingtin-calmodulin interaction | AlphaScreen His-mHTT/GST-CaM binding, luminescence | 190,000 compounds, 3.6% hits | inhibition, % at 15 µM | P42858;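 note: 0% = both proteins with DMSO and 100% = one protein alone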
Pf apPOL inh = Pf-apPOL DNA polymerase inhibition | Recombinant Pf-apPOL, molecular beacon fluorescence, 1.5 h | AID 1794808 | 210,000 compounds, 0.25% hits | inhibition, % at 10 µM
* hit, by the source's call; ! = repeats disagree. An excerpt weighted towards active compounds, which were near 3.6% of everything screened. Cut-off read from the data, not from the text of the source: active = inhibition above about 50%; inactive = the rest.

How did CC(=O)N(C1=C(N2CCCC2)C(=O)c2ccccc2C1=O)c1ccc(F)c(F)c1 do in these assays?
mHTT CaM bind: 100*; Pf apPOL inh: -4

Results for O=C(Nc1ccc(F)cc1F)c1ccc(F)cc1 ?
mHTT CaM bind: -12; Pf apPOL inh: 1

Results for COc1cc(C=Nc2ccc(C)c(C)c2)ccc1O ?
mHTT CaM bind: 19; Pf apPOL inh: 3

How did COc1ccccc1N1CCN(C(=O)c2sc3ncccc3c2-n2cccc2)CC1 do in these assays?
mHTT CaM bind: 0; Pf apPOL inh: -1

What do the screens show for `CCC(=O)NCc1csc(C2CCCN(C(=O)c3ccc(F)cc3Cl)C2)n1` (centres undefined)?
mHTT CaM bind: -8; Pf apPOL inh: -8

What do the screens show for `Cc1cccn2c(=O)c3cc(C#N)c(=N)n(Cc4ccco4)c3nc12`?
mHTT CaM bind: -2; Pf apPOL inh: -10

How did Nc1c(S(=O)(=O)O)cc(Nc2ccc(Nc3nc(Cl)nc(Nc4ccc(S(=O)(=O)O)cc4)n3)c(S(=O)(=O)O)c2)c2c1C(=O)c1ccccc1C2=O do in these assays?
Pf apPOL inh: 43

Results for COc1ccc(-c2ncnn2-c2ccc(Cl)cc2)cc1OC ?
mHTT CaM bind: -4; Pf apPOL inh: 1

How did Cc1nc2nc(SCC(=O)NCC3CCCO3)nn2c(C)c1Cc1c(F)cccc1Cl (centres undefined) do in these assays?
mHTT CaM bind: 70*; Pf apPOL inh: 35

Results for CCC(=O)NCc1nc2c(n1C)CN(C(=O)c1ccc(C)s1)CC2 ?
mHTT CaM bind: 2; Pf apPOL inh: -4

Results for CC1(C)OC(=O)C(=CNc2ccc3c(c2)OCO3)C(=O)O1 ?
mHTT CaM bind: 2; Pf apPOL inh: 9

How did COc1cccc2cc(C(=O)N3CCC(Cn4cnc5ccccc54)CC3)oc12 do in these assays?
mHTT CaM bind: 6; Pf apPOL inh: -42

Results for Cn1cc2c3c(cccc31)CN(C(=O)Cc1cccc(F)c1)CC2 ?
mHTT CaM bind: 53*; Pf apPOL inh: -1

Results for COc1ccc(NC(=O)c2ccccc2Cl)c(OC)c1 ?
mHTT CaM bind: -7; Pf apPOL inh: 3

What do the screens show for `Cn1c(CC2CCN(C(=O)c3ccccc3C(F)(F)F)C2)nc2cccnc21` (centres undefined)?
mHTT CaM bind: -2; Pf apPOL inh: -7

Results for COC(=O)[C@H](C(C)C)N(CCCc1cn(Cc2ccc(C)cc2)nn1)S(=O)(=O)c1ccccc1Br ?
mHTT CaM bind: 93*; Pf apPOL inh: -1

What do the screens show for `CCc1ccccc1NC(=O)C(=O)NCc1ccccc1C`?
mHTT CaM bind: 4; Pf apPOL inh: 0

How did O=C(CSc1cccc2cccnc12)N1CCCCC1 do in these assays?
mHTT CaM bind: 88*; Pf apPOL inh: -2

Results for c1ccc(-n2ncc3c(NCc4cccs4)ncnc32)cc1 ?
mHTT CaM bind: 1; Pf apPOL inh: -2

What do the screens show for `O=C(Cc1nc(-c2ccccc2)n[nH]1)Nc1ccc(F)cc1`?
mHTT CaM bind: -3; Pf apPOL inh: 2

What do the screens show for `CC(=O)Nc1ccc(C2C(C#N)=C(N)Oc3cc(N(C)C)ccc32)cc1` (centres undefined)?
mHTT CaM bind: 15; Pf apPOL inh: -3

How did NC(N)=Nc1nc(-c2ccccc2)c(-c2ccccc2)s1 do in these assays?
mHTT CaM bind: 100*; Pf apPOL inh: 0

What do the screens show for `O=C(CN(c1ccccc1)S(=O)(=O)c1ccc(Cl)cc1)Nc1ccc2c(c1)OCO2`?
mHTT CaM bind: 11; Pf apPOL inh: -2

Results for CSCCC(C(O)=C(C#N)c1nc2ccccc2[nH]1)N1C(=O)c2ccccc2C1=O (centres undefined) ?
mHTT CaM bind: 67*; Pf apPOL inh: -1

What do the screens show for `Cc1cccc(OCC(=O)Nc2ccc3c(c2)OCCO3)c1C`?
mHTT CaM bind: -11; Pf apPOL inh: -4

What do the screens show for `CON=C(C(=O)Oc1c(Cl)c(Cl)c(Cl)c(Cl)c1Cl)c1ccco1`?
Pf apPOL inh: -5

Results for O=c1c2c3c(sc2nc2c4ccccc4c(NCC4CCCO4)nn12)CCCC3 (centres undefined) ?
mHTT CaM bind: 65*; Pf apPOL inh: 0

How did CCN(C(=O)CN1C(=O)NC2(CCCCC2)C1=O)c1ccccc1 do in these assays?
mHTT CaM bind: -3; Pf apPOL inh: -2

Results for Cc1c(Cl)c(C)c([N+](=O)[O-])c(O)c1C=Nc1cccc(O)c1 ?
mHTT CaM bind: 76*; Pf apPOL inh: 1

How did S=c1[nH]nc(-c2ccccn2)n1/N=C/c1cccnc1 do in these assays?
mHTT CaM bind: active

How did COc1cc(C2SCCS2)cc([N+](=O)[O-])c1O do in these assays?
mHTT CaM bind: 2

What do the screens show for `CC1CCCN(C(=O)c2csc(N3CCN(c4ccccc4F)CC3)n2)C1` (centres undefined)?
mHTT CaM bind: 24; Pf apPOL inh: -6

How did CCC(=O)Nc1ccc(Br)c2cccnc12 do in these assays?
mHTT CaM bind: -5; Pf apPOL inh: 1

What do the screens show for `OC[C@@H]1[C@@H](c2ccc(Cl)cc2)C(c2ccc(F)cc2)=NN1c1ccccc1`?
mHTT CaM bind: 72*; Pf apPOL inh: -4

Results for O=C(NCCOc1ccccc1-c1ccccc1)c1ccco1 ?
mHTT CaM bind: 0; Pf apPOL inh: -1

What do the screens show for `COc1ccc(Nc2ncc3c(n2)CCN(Cc2ccccc2C)C3)cc1`?
mHTT CaM bind: 0; Pf apPOL inh: -2

How did CC(/C=N\n1c(C2CCCCC2)n[nH]c1=S)=C\c1ccco1 do in these assays?
mHTT CaM bind: inactive

What do the screens show for `Oc1c(Cl)cc(Cl)cc1C=Nc1c(-c2ccco2)nc2ccccn12`?
mHTT CaM bind: 64*; Pf apPOL inh: -2

Results for Cc1ccc(-n2ncc3c(Nc4ccc(Br)cc4)ncnc32)cc1 ?
mHTT CaM bind: -10; Pf apPOL inh: -3

Results for CCOC(=O)c1ccccc1NC(=O)Cn1c(-c2ccc(C)cc2)ncc(C#N)c1=O ?
mHTT CaM bind: -7; Pf apPOL inh: -8

How did CC(=O)NC1=NC(=O)/C(=C/c2cc([N+](=O)[O-])c(N3CCOCC3)cc2N2CCOCC2)S1 do in these assays?
mHTT CaM bind: 14; Pf apPOL inh: 8

How did CCOc1cc2c(c([N+](=O)[O-])c1)NC(c1ccc(Cl)cc1)C1CC=CC21 (centres undefined) do in these assays?
mHTT CaM bind: 41; Pf apPOL inh: -1

How did CCCCOc1ccccc1/C=C1\C(=O)Nc2ccc(Br)cc21 do in these assays?
mHTT CaM bind: 62*; Pf apPOL inh: 3

Results for O=S(=O)(c1ccc2[nH]c3c(c2c1)CCCCC3)N1CCC2(CC1)OCCO2 ?
mHTT CaM bind: 58*; Pf apPOL inh: -1

Results for COc1ccc(-c2c(C#N)c(N)nc(SCC(=O)c3ccc(O)c(O)c3)c2C#N)cc1 ?
mHTT CaM bind: 99*; Pf apPOL inh: -6

What do the screens show for `CC(=O)c1cccc(NC(=O)/C(=C/c2ccco2)NC(=O)c2cccs2)c1`?
mHTT CaM bind: 34; Pf apPOL inh: -7

What do the screens show for `CCc1ccc(C(=O)Nc2cccc(-n3cnnn3)c2)cc1`?
mHTT CaM bind: -8; Pf apPOL inh: -6

What do the screens show for `COc1ccc(NC(=O)C2CCN(c3nc4ccc(-c5cncnc5)nc4s3)CC2)cc1`?
mHTT CaM bind: 12; Pf apPOL inh: -3
